# Vaccinia mCherry: vaccinia inhibition (mCherry reporter). Vaccinia virus mCherry reporter infection, fluorescence. Potency, µM (highest dose often 36.5 µM), for the others: at the highest dose activity change, negative = inhibition, usual class: inhibitors. 310,000 tested, 0.63% active. AID 720579; calls by dose curve; tested in A549 cells; further: nearly all actives have a fitted effect of over 35% in size
# Giardia FBPA inh-1: Giardia lamblia aldolase inhibition. purified Giardia FBPA. Potency, µM (doses to about 59.6 µM), inactives show at the top dose activity, negative = inhibition, hits mostly inhibitors. 290,000 tested, 0.71% active. AID 2451; further: nearly all actives have a fitted effect of over 55% in size
# Target sequence (A8B2U2 whole entry, looked up): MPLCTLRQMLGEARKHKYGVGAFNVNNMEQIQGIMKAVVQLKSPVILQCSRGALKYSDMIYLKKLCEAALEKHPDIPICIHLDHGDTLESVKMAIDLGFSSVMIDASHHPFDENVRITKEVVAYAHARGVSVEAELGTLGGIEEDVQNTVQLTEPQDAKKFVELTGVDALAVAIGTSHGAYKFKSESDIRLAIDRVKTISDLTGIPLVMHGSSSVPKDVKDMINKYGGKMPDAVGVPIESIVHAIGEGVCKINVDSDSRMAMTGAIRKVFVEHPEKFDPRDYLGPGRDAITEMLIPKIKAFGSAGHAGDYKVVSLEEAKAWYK
#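 40 nM FBPA preincubated 10 min at RT with compound (up to 57.5 uM final), then substrate plus GAPDH/TPI/NAD/arsenate coupling and diaphorase/resazurin added. Fluorescence read after 20 min at RT, 525/598 nm.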
# Vaccinia Venus: vaccinia inhibition (Venus reporter); Vaccinia virus Venus reporter expression, fluorescence; AID 720580; 330,000 tested, 0.46% active; Potency, µM (highest dose often 36.5 µM), for inactives: top-dose activity change, negative = inhibition, usual class: inhibitors; calls by dose curve; tested in A549 cells; further: nearly all actives have a fitted effect of over 30% in size
# FMDV antiviral: foot and mouth disease virus antiviral activity; Potency, µM (highest dose often 57.9 µM), without a hit: top-dose activity change, negative = inhibition, actives largely listed as inhibitors; 410,000 tested, 1.2% active; FMDV antiviral cell-based qHTS; calls by dose curve; tested in HEK293T cells; further: read-out not given here; nearly all actives have a fitted effect of over 45% in size
# Giardia growth: Giardia lamblia growth inhibition. shares compounds with Giardia FBPA inh-1. Giardia lamblia trophozoite growth inhibition. Potency, µM (series often up to 57.5 µM), without a hit: top-dose activity change, negative = inhibition, actives largely listed as inhibitors. 1,500 tested, 5% active. AID 2785;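 further: trophozoites exposed to compound for 48 h at 37 °C; nearly all actives have a fitted effect of over 70% in size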
# Mammalian tox: toxic to mammalian cells in Giardia aldolase counter-screen; shares compounds with Giardia FBPA inh-1; mammalian cell viability counter-screen, qHTS; Potency, µM (titrated, usually from 57.5 µM), for the others: at the highest dose viability change, negative = toxicity, actives largely listed as inhibitors; 1,500 tested, 4% active; AID 2786;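 further: Chinese hamster ovary cells used as mammalian cytotoxicity surrogate; viability measured as cellular ATP by luminescence; compound exposure lasted 48 h before reading; nearly all actives have a fitted effect of over 60% in size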
# Giardia FBPA inh-2: confirmation of Giardia fructose-bisphosphate aldolase inhibitors; purified Giardia aldolase enzyme activity, qHTS; shares compounds with Giardia FBPA inh-1; AID 2787; 1,500 tested, 5% active; Potency, µM (highest dose often 57.5 µM), without a hit: at the top dose activity change, negative = inhibition, usual class: inhibitors; further: nearly all actives have a fitted effect of over 45% in size
# Rabbit FBPA inh: selectivity test for Giardia aldolase inhibitors: rabbit aldolase; shares compounds with Giardia FBPA inh-1; Rabbit muscle FBPA enzyme inhibition, selectivity counter-screen; Potency, µM (highest dose often 57.5 µM), for the others: at the highest dose activity, negative = inhibition, most hits filed as inhibitors; 1,500 tested, 4% active; AID 2794; further: nearly all actives have a fitted effect of over 60% in size
# Target sequence (P00883 whole entry, looked up): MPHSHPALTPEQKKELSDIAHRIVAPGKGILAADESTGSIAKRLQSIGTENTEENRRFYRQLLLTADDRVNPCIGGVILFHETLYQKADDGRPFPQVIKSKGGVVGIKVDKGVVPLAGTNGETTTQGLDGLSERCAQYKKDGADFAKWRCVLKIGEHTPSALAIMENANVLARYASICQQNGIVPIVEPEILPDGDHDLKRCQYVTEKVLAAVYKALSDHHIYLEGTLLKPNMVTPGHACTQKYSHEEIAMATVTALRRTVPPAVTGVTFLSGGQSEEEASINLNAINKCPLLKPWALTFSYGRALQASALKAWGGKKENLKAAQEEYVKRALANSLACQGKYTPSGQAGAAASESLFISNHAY
# GAPDH coupling: GAPDH inhibition flagged for Giardia aldolase hits | shares compounds with Giardia FBPA inh-1 | GAPDH coupling enzyme counterscreen, biochemical, qHTS | Potency, µM (series often up to 57.5 µM), inactives show at the highest dose activity change, negative = inhibition, most hits filed as inhibitors | 1,500 tested, 6% active; further: nearly all actives have a fitted effect of over 55% in size
# The depositor's hits bear a star; i = inactive; u = inconclusive; x = no result given; [ ] = dose if it differs, or a comment. Only some compounds are listed: those with a hit (about 2.2% of all), similar ones and a draw of the others. Unless noted, the call rests on the fitted dose curve; in most records, active means well fitted curve in the direction sought with a large enough effect; inconclusive means small, poorly fitted or top-dose-only effect, or another doubt; inactive means no such curve, though single readings can be large; an effect the other way counts as inactive or inconclusive. On the % scale 0 is the no-effect control and ±100 the full control effect; potency means the concentration at half of the fitted maximal effect.
SMILES,Vaccinia mCherry,Giardia FBPA inh-1,Vaccinia Venus,FMDV antiviral,Giardia growth,Mammalian tox,Giardia FBPA inh-2,Rabbit FBPA inh,GAPDH coupling
Cc1cc(/C=C2\SC(=S)N(C)C2=O)c(C)n1-c1cccc(O)c1,u,-17.6%,-7.6%,1.26µM*,x,x,x,x,x
OC[C@@H](O)C(O)[C@H](O)[C@H](O)CO (some centres not stated),x,-5.8%,x,x,x,x,x,x,x
CCOC(=O)c1cc(C#N)c(SC(C(=O)N2CCCCC2)c2ccccc2)nc1C (configuration not stated),24.4%,x,-11.1%,x,x,x,x,x,x
COc1cc(/C=C2\SC(c3ccc(C)cc3)=NC2=O)ccc1O,-1.2%,17.7µM*,-18.9%,x,26.3%,-3.2%,u,-29.7%,-1.4%
Cc1[nH]n(-c2ccccc2)c(=O)c1N=Nc1cccc([N+](=O)[O-])c1,i,8.91µM*,-16.2%,-7.5%,-37.3%[38.3 µM],5.4%,5.0%,8.7%,-3.2%
COCc1cc(=O)[nH]c(-c2csc(C)n2)n1,-8.8%,4.46µM*,-5.4%,-2.6%,6.4%[38.3 µM],-5.0%,3.0%,15.3%,2.4%
CC(=O)/C(=N\Nc1ccccc1)Sc1nncn1C,-16.3%,3.54µM*,-8.4%,-10.9%,17.1%[10.4 µM],-0.6%,2.6%,-4.0%,2.8%
CC(=O)c1ccc(NC(=S)NC(=O)c2c(Cl)c(C)nn2C)cc1,-17.8%,6.29µM*,-11.3%,11.5%,u,16.8%,9.5%,13.7%,1.5%
Cc1nc2ncccn2c1-c1csc(Nc2ccccc2)n1,-23.5%,-16.6%,u,u,x,x,x,x,x
NCC(=O)N[C@@H](CCCN=C(N)N)C(=O)NCC(=O)N[C@@H](CC(=O)O)C(=O)N[C@@H](CO)C(=O)N1CCC[C@H]1C(=O)O,x,0.9%,x,x,x,x,x,x,x
O=C(NC(=S)Nc1cccc(C(F)(F)F)c1)c1ccc2nonc2c1,-16.3%,9.98µM*,-17.0%,-29.9%,6.4%[10.4 µM],-9.4%,8.8%,0.0%,3.1%
CCN1CCN(CC(=O)Nc2c(OC)cccc2OC)CC1,-7.8%,12.6µM*,-2.0%,1.7%,7.3%[10.4 µM],-1.3%,-1.4%,-2.3%,4.7%
CCCc1nc2c(=O)n(C)c(=O)nc-2n(C)n1,u,5µM*,1µM*,2.51µM*,x,x,x,x,x
Nc1nc(NCCc2ccccc2)c2[nH]cnc2n1,-10.5%,x,-20.4%,x,x,x,x,x,x
Cc1nc(SCC(=O)O)c2oc3ccccc3c2n1,x,22.7%,x,18.9%,x,x,x,x,x
N#CC1=C(SCC(=O)NC2CC2)NC(=O)C(C#N)C12CCCCC2 (configuration not stated),i,2.5%,-4.4%,-2.2%,x,x,x,x,x
CC(C)C(=O)NCC1CCC2(CCN(Cc3ccc(-c4cccc(Cl)c4)o3)CC2)O1 (configuration not stated),i,x,-5.0%,20.9%,x,x,x,x,x
Nc1nc(=S)c2ncn([C@H]3O[C@@H](CO)[C@@H](O)[C@@H]3O)c2[nH]1,x,5.61µM*,x,x,-2.2%[19.1 µM],5.01µM*,-2.6%[28.7 µM],-3.1%[28.7 µM],-2.5%[28.7 µM]
COc1ccc(CCN(C)C(=O)C2CCCN(C3CCN(Cc4ccccc4)CC3)C2)cc1OC (configuration not stated),x,17.8µM*,x,-13.9%,u,-0.4%,-5.7%,-5.6%,6.0%
O=C(CCc1ccccc1)NNC(=O)c1ccccn1,x,17.7µM*,x,3.3%,11.2µM*,u,2.6%,2.3%,-3.6%
Cc1cc(C)c(O)c(N)c1,x,19.9µM*,x,x,-5.4%[10.4 µM],4.8%,u,u,-27.8%
COc1cc(N(C)C)c(OC)cc1/C=C1\Cc2ccccc2C1=O,i,x,-6.3%,x,x,x,x,x,x
Cc1ccc(NC(=O)C2CCN(c3ncnc4sc(C)c(C)c34)CC2)cc1S(=O)(=O)N(C)C,i,x,-19.1%,u,x,x,x,x,x
COc1cc(/C=C/C(=O)OCC(=O)N(C)C2CCS(=O)(=O)C2)ccc1OC(F)F (configuration not stated),u,x,u,-8.9%,x,x,x,x,x
Cc1ccc(Nc2ncnc3nc[nH]c23)cc1,-7.9%,x,-20.7%,x,x,x,x,x,x
SMILES,Vaccinia mCherry,Giardia FBPA inh-1,Vaccinia Venus,FMDV antiviral,Giardia growth,Mammalian tox,Giardia FBPA inh-2,Rabbit FBPA inh,GAPDH coupling
COc1ccccc1/C=C/c1nc2ccccc2o1,-13.3%,x,-7.5%,x,x,x,x,x,x
COc1ccc(NC(=S)N(CCCN2CCC(C)CC2)Cc2cccs2)cc1Cl,i,15.8µM*,-6.4%,113.1%,16.8%[10.4 µM],-1.9%,-6.3%,-1.4%,11.5%
CCCNc1c(NS(=O)(=O)c2ccc(C)c(C)c2)c(=O)oc2ccccc12,x,x,x,10.4%,x,x,x,x,x
O=P(O)(O)CP(=O)(O)O,x,6.29µM*,x,x,119.2%,9.5%,23.6%,1.7%,14.9%
CCOC(=O)c1ccc(N2C(=O)c3[nH]nc(-c4ccc(C)cc4)c3C2c2cccc(F)c2)cc1 (configuration not stated),u,x,-21.9%,u,x,x,x,x,x
Cc1ccccc1C1(CC(=O)N2CC3CC4CC(C3)CC2C4)CC(=O)N(Cc2cccnc2)C1=O (configuration not stated),-19.4%,x,-10.1%,6.9%,x,x,x,x,x
CCC1(C2CCN(C(=O)c3ccccc3C(C)=O)CC2)NC(=O)N(CCc2scnc2C)C1=O (configuration not stated),-15.3%,x,-15.8%,-9.3%,x,x,x,x,x
Cc1ccc(CNc2ccc(O)cc2)cc1,-5.2%,3.54µM*,1.5%,19.7%,x,x,x,x,x
COCC(=O)Nc1cc(C(=O)N2CCN(C3CCCC3)C(=O)C2)c2c(c1)nc(-c1ccncc1)n2C,-9.1%,x,4.5%,-6.8%,x,x,x,x,x
COc1ccccc1NC(=O)C1CCN(S(=O)(=O)c2ccc3c(c2)CC(C)N3C(C)=O)CC1 (configuration not stated),i,11.5%,-10.5%,-14.1%,x,x,x,x,x
COc1cccc(CC(=O)N2CCc3nc(-c4ccc(OC)cc4C)c4c(c3C2)CO[C@@H](c2ccccc2)C4)c1,x,4.1%[12.9 µM],x,x,x,x,x,x,x
CCC(NC(=O)c1ccc2nc(Cc3ccc(OC)cc3)oc2c1)c1ccncc1 (configuration not stated),x,11.0%,x,20µM*,x,x,x,x,x
Cc1ccccc1-c1nc2ccccc2c(=O)n1C,-13.7%,14.4%,-7.2%,-9.9%,x,x,x,x,x
CC1=NN(c2nc3ccccc3[nH]2)C(=O)C1Cc1ccccc1 (configuration not stated),-27.4%,17.7µM*,-18.4%,15.7%,-20.5%,u,23.4%,5.8%,8.5%
Cc1c(C(=O)NCc2nccs2)cnn1-c1ncc2c(n1)-c1ccccc1CC2,u,x,u,40.3%,x,x,x,x,x
